{"source": "PubChem BioAssay (NCATS)", "note": "Results filed as inconclusive are left out. Entries that show only a call come without a potency. A number with no mark means an inactive call. Activity calls are given as the source filed them. The call rests on the fitted dose curve; in most records, active means well fitted inhibition curve with a large enough effect; inconclusive means small, poorly fitted or top-dose-only effect; inactive means no such curve, though single readings can be large or run the other way.", "data": [{"assay": "Primary qHTS for small molecule stabilizers of the endoplasmic reticulum resident proteome: Secreted ER Calcium Modulated Protein (SERCaMP) assay (AID 1508630)", "conditions": "SH-SY5Y GLuc-SERCaMP (Gaussia luciferase released on ER calcium loss) secretion, thapsigargin, luminescence; series mostly up to 38.4 µM", "source_text": "Assay Provider: Brandon K. Harvey Ph.D.\nNational Institute on Drug Abuse, National Institutes of Health, Baltimore, MD\nEndoplasmic reticulum (ER) dysregulation is associated with human pathologies including neurodegenerative, cardiovascular, muscular, and diabetic conditions. Maintenance of ER calcium is critical for functions of the ER and its depletion can lead to loss of ER resident proteins, in a process termed exodosis. Therapeutic compounds capable of attenuating the redistribution of ER proteins under pathological conditions may slow or stop disease progression. To identify such compounds, we performed a quantitative high-throughput screen (qHTS) using the SERCaMP assay, which monitors secretion of ER resident proteins triggered by calcium depletion.\nSERCaMP was initially developed as a reporter of ER calcium homeostasis using a Gaussia luciferase with a modified signal peptide and carboxy-terminus (GLuc-SERCaMP), modifications that confer secretion of the reporter in response to ER calcium depletion (Henderson et al., 2014). The assay was used to screen 9,501 compounds, including a collection of drugs approved by the FDA (US), EMA (EU), NHI (Japan), and HC (Canada) regulatory agencies (Huang et al., 2011). Since the SERCaMP reporter reflects the exodosis phenomenon (Trychta et al., 2018a), compounds identified in the screen have the potential to prevent exodosis by different mechanisms such as stabilizing ER calcium or augmenting ERS retrieval.\n1. Henderson, M.J., Wires, E.S., Trychta, K.A., Richie, C.T., and Harvey, B.K. (2014). SERCaMP: a carboxy-terminal protein modification that enables monitoring of ER calcium homeostasis. Mol Biol Cell 25, 2828-2839.\n2. Huang, R., Southall, N., Wang, Y., Yasgar, A., Shinn, P., Jadhav, A., Nguyen, D.T., and Austin, C.P. (2011). The NCGC pharmaceutical collection: a comprehensive resource of clinically approved drugs enabling repurposing and chemical genomics. Sci Transl Med 3, 80ps16.\n3. Trychta, K.A., Back, S., Henderson, M.J., and Harvey, B.K. (2018a). KDEL Receptors Are Differentially Regulated to Maintain the ER Proteome under Calcium Deficiency. Cell Rep 25, 1829-1840 e1826.\nSEQUENCE No. (1, 2, 3, etc.); […] (e.g., Cells, Incubation, Reagent, etc.); VALUE and DESCRIPTION.\n1; Reagent; 5 uL; 1000 SH-SY5Y cells per wells\n3; Compound; 23 nL; Control inhibitor / compound library\n5; Reagent; 100 nM; Thapsigargin\n7; Reagent; 1 uL; 0.5x coelenterazine\n8; Detection; Luminescence; ViewLux imaging system\nNOTES (numbers refer to sequence above)\n1; SH-SY5Y human neuroblastoma cells stably expressing GLuc-SERCaMP (SH-SY5Y-GLuc-ASARTDL) cells were seeded in 1,536 well white tissue culture treated plates (Corning, Cat# 7464) in DMEM-high glucose-sodium pyruvate (ThermoFisher Scientific, Cat #10569) supplemented with 10% bovine growth serum (Hyclone), 10 U/ml penicillin (Gibco), 10 ug/ml streptomycin (Gibco), and 20 mM HEPES.\n2; Assay plates were incubated for 5 hour at 37C in a humidified incubator containing 5% CO2.\n3; qHTS libraries (23 nl, final concentrations of 1.53 uM, 7.67 uM, 38.3 uM) or controls (neutral control: DMSO, positive control: dantrolene) were added using a Kalypsis pin-tool Robotic System equipped with 1536 pinheads.\n4; Cells were then incubated for 16 hours at 37C, 5% CO2.\n5; Thapsigargin was added at 100 nM to deplete ER calcium stores.\n6; Cells were incubated for 4 hour (37 °C, 5% CO2)\n7; Gaussia luciferase in the medium was measured by adding 1 ul of 0.5x coelenterazine (final concentration 0.07x) prepared in Gaussia Luciferase Glow Assay Buffer (Pierce), without addition of the Cell Lysis Buffer Reagent.\n8; Luminescence was measured using a ViewLux […] CCD imaging system (Perkin Elmer) equipped with clear filters. […] The same controls were also used for the calculation of the Z' factor, a measure of assay quality control, as previously described (Zhang et al., 1999). […]", "values": [{"smiles": "O=C(O)c1ccccc1Nc1cccc(C(F)(F)F)c1", "Potency": "inactive"}, {"smiles": "Nc1ncnc2c1ncn2[C@@H]1O[C@H](COP(=O)(O)CP(=O)(O)OP(=O)(O)O)[C@@H](O)[C@H]1O", "Potency": "inactive"}, {"smiles": "CCc1c(C(=O)NCCc2ccc(N3CCCCC3)cc2)[nH]c2ccc(Cl)cc12", "Potency": "inactive"}, {"smiles": "CN(C)C(N)=NCCC[C@H](N)C(=O)O", "Potency": "inactive"}, {"smiles": "CCOC(=O)N1CCN(/[N+]([O-])=N/Oc2ccc([N+](=O)[O-])cc2[N+](=O)[O-])CC1", "Potency": "inactive"}, {"smiles": "Cn1cc(C2=C(c3ccc(Cl)cc3Cl)C(=O)NC2=O)c2ccccc21", "Potency": "inactive"}, {"smiles": "COc1cccc2c1C(=O)c1c(O)c3c(c(O)c1C2=O)C[C@@](O)(C(=O)CO)C[C@@H]3O[C@H]1C[C@H](N)[C@H](O[C@@H]2CCCCO2)[C@H](C)O1", "Potency": "inactive"}, {"smiles": "COC(=O)Nc1nc2ccc(C(=O)C3CC3)cc2[nH]1", "Potency": "inactive"}, {"smiles": "CC(N)C(=O)OC(C)(C)Cc1ccc(Cl)cc1", "note": "(stereo not given)", "Potency": "inactive"}, {"smiles": "C[N+](C)(C)CC(=O)[O-]", "Potency": "inactive"}, {"smiles": "O=C1NC(=O)c2c1c(-c1ccccc1)cc1[nH]c3ccc(O)cc3c21", "Potency": "inactive"}, {"smiles": "CC(=O)/C=C1\\C(=O)N(C)c2ccccc21", "Potency": "inactive"}, {"smiles": "Clc1ccc(N2CCN(Cc3c[nH]c4ncccc34)CC2)cc1", "Potency": "inactive"}, {"smiles": "CC12C(=O)OC(=O)C1(C)C1CCC2O1", "note": "(stereo not given)", "Potency": "inactive"}, {"smiles": "N[C@H](CCCP(=O)(O)O)C(=O)O", "Potency": "inactive"}, {"smiles": "O=C(O)Cc1cccc(-c2cc(CCCCCCc3ccc(O[C@H]4O[C@H](CO)[C@@H](O)[C@H](O)[C@@H]4O)c(-c4cccc(CC(=O)O)c4)c3)ccc2O[C@H]2O[C@H](CO)[C@@H](O)[C@H](O)[C@@H]2O)c1", "activity change, negative = inhibition": "-18.9% [at 0.478 µM]"}, {"smiles": "Cc1nc2ccccc2n1Cc1ccc(Cl)cc1", "Potency": "inactive"}, {"smiles": "C[C@@H](CN1CCC(Cc2ccccc2)CC1)[C@@H](O)c1ccc(O)cc1", "Potency": "inactive"}, {"smiles": "O=C(Nc1ccccc1)c1cc([N+](=O)[O-])ccc1Cl", "Potency": "inactive"}, {"smiles": "CO/S(=N\\S(=O)(=O)c1ccc(Cl)cc1)c1ccc([N+](=O)[O-])cc1", "note": "(stereo not given)", "Potency": "inactive"}, {"smiles": "Cn1ncc(S(=O)(=O)Cc2ccccc2)c(Br)c1=O", "Potency": "inactive"}, {"smiles": "Nc1nc(Nc2ccccc2)nc2c1ncn2[C@@H]1O[C@H](CO)[C@@H](O)[C@H]1O", "Potency": "inactive"}, {"smiles": "O=C(O)CC1CCCc2ccccc2C1O", "note": "(stereo not given)", "Potency": "inactive"}, {"smiles": "CC1(C)CCC=[N+]1[O-]", "Potency": "inactive"}, {"smiles": "NO", "Potency": "inactive"}, {"smiles": "O=C(/C=C/c1ccc(O)cc1)c1ccc(O)cc1O", "Potency": "inactive"}, {"smiles": "CCCCCCCCCCCCCCCCCC(=O)NCC(COP(=O)([O-])OCC[N+](C)(C)C)OCC", "note": "(stereo not given)", "Potency": "inactive"}, {"smiles": "COc1ccc(NC(=O)/C=C/c2ccc(Cl)cc2)cc1", "Potency": "inactive"}, {"smiles": "COc1cc2c3cc1Oc1cc(ccc1O)C[C@@H]1c4c(cc(OC)c(O)c4Oc4ccc(cc4)C[C@@H]3N(C)CC2)CC[N+]1(C)C", "Potency": "inactive"}, {"smiles": "CSc1ccccc1N1CCN(CCCCCC(=O)NC2CCCc3ccccc32)CC1", "note": "(stereo not given)", "Potency": "inactive"}, {"smiles": "C=CCc1cccc(/C=N/NC(=O)CN2CCN(Cc3ccccc3)CC2)c1O", "Potency": "inactive"}, {"smiles": "CN(C)c1nc(N)c(C(=O)N=C(N)N)nc1Cl", "Potency": "inactive"}, {"smiles": "C/C(=N\\O)c1ccc(OCC(=O)N2CCCCC2)cc1", "Potency": "inactive"}, {"smiles": "O=C(CCN1CCN(CCO)CC1)N1c2ccccc2Sc2ccc(C(F)(F)F)cc21", "Potency": "inactive"}, {"smiles": "O=C(OCc1ccccc1)c1ccccc1", "Potency": "inactive"}, {"smiles": "O=c1[nH]c2cc([N+](=O)[O-])c([N+](=O)[O-])cc2[nH]c1=O", "Potency": "inactive"}, {"smiles": "N[C@@H](CC(=O)O)C(=O)O", "Potency": "inactive"}, {"smiles": "c1ccc2sc(SN3CCOCC3)nc2c1", "Potency": "inactive"}, {"smiles": "COC(=O)c1c(C)[nH]c(C)c1C(=O)c1ccccc1Cc1ccccc1", "Potency": "inactive"}, {"smiles": "CNC(=O)[C@H]1O[C@@H](n2cnc3c(NCc4cccc(I)c4)ncnc32)[C@H](O)[C@@H]1O", "Potency": "inactive"}]}]}
